# Test results from PubChem BioAssay (Tox21).
# Activity calls are given as the source filed them. Where a call stands in place of a potency, no number is given. Calls follow the shape of the dose curve; as a rule, active = well fitted cell-killing curve with a large enough effect in the repeat runs; inconclusive = weak or mixed curves, or effect the other way; inactive = flat fitted curve, though single readings scatter.
# Experiment: qHTS assay to identify small molecule HDAC inhibitors - cell viability counter screen (AID 1259365); also: nearly all actives have a fitted effect of over 50% in size
# Conditions: HCT-116 viability, CellTiter-Glo ATP luminescence, 2 h; series mostly up to 92.4 µM
# Source text: U.S. Tox21 Program National Center for Advancing Translational Sciences [NCATS] NIH Chemical Genomics Center [NCGC] U.S. Environmental Protection Agency [EPA] National Institutes of Environmental Health Sciences [NIEHS] National Toxicology Program [NTP] U.S. Food and Drug Administration [FDA] Tox21 Assay Overview: Histone deacetylases (HDACs) are a group of epigenetic enzymes that regulate gene expression by histone deacetylation. HDACs are capable of introducing epigenetic modifications and such aberrations contribute to the onset and progression of several human diseases, thus making HDACs a popular therapeutic target. For identifying endogenous class I/II HDAC inhibitors a homogenous, luminogenic HDAC I/II cell based assay was used to measure the relative activity of class I and II HDACs from cells. Wild type HCT-116 cells were used to screen Tox21 compound libraries for identifying class I/II HDAC inhibitors.
# Tox21 Assay Protocol Summary: HCT-116 cells were dispensed at 1,500 per well in 5uL of culture medium into white solid bottom 1536-well plates (Greiner Bio-One, Monroe, NC) using a Multidrop Combi (Thermo Scientific, Waltham, MA) dispenser. The assay plates were incubated at 37 C and 5% CO2 for an overnight, and then 23nL of compounds dissolved in DMSO and positive control were transferred using a Pintool station (Wako, San Diego, CA). The assay plates were incubated at 37C and 5% CO2 for 2hr. After compound treatment, 4uL of CellTiter-Glo reagent (Promega Corporation, Madison, WI) was added to each well of the assay plates using Flying Reagent Dispenser (FRD, Aurora Discovery, San Diego, CA) and incubated the assay plates at room temperature for 30min. The luminescence signal was quantified using a ViewLux plate reader (Perkin Elmer, Shelton, CT).
Compound,Potency,"activity change, negative = cytotoxicity"
c1ccc2occc2c1,inactive,–
CCc1cccc(CC)c1,inactive,–
O=C1CCC/C=C\CCCCCCCCCC1,inactive,–
c1ccc2c(c1)-c1ccc3ccc4cccc5cc-2c1c3c45,inactive,–
C=C(C)C1CCC(C)CC1O (stereo not given),inactive,–
O=C1CCCCCCCCCCCCCC1,inactive,–
O=S(=O)(c1ccc(OCc2ccccc2)cc1)c1ccccc1O,inactive,–
N#Cc1ccc(C/C(=N/NC(=O)Nc2ccc(OC(F)(F)F)cc2)c2cccc(C(F)(F)F)c2)cc1,inactive,–
CCCOC(=O)c1ccc(O)cc1,inactive,–
CCn1c2ccccc2c2ccccc21,inactive,–
COc1cc2ncnc(Nc3cccc(Cl)c3)c2cc1OC,–,2.53% [at 19 µM] (inactive)
CCOc1nc(F)cc2nc(S(=O)(=O)Nc3c(Cl)cccc3C(=O)OC)nn12,inactive,–
CSc1nnc(C(C)(C)C)c(=O)[nH]1,inactive,–
COCCC(=O)OC,inactive,–
CC1CCC(C(C)(C)O)CC1 (stereo not given),inactive,–
O=c1cc[nH]cc1,inactive,–
N#CCCOCCC#N,inactive,–
CCCCCCCCCCCCCCCCC(C(=O)O)C(O)(CC(=O)O)C(=O)O (stereo not given),inactive,–
CCc1c(C)cc(N)c(CC)c1N,inactive,–
O=[N+]([O-])c1ccc(O)c2ncccc12,inactive,–

Compound,Potency,"activity change, negative = cytotoxicity"
CC(CC(C)(C)C)CC(C)(C)CC(C)(C)C (stereo not given),inactive,–
CC(C)C(=O)C(C)C,inactive,–
Cc1ccc(C=O)cc1,inactive,–
S=C1NC=NC2N=CNC12 (stereo not given),inactive,–
Cn1c(=O)[nH]c2ncn(C)c2c1=O,inactive,–
[Cl][Sc]([Cl])[Cl],inactive,–
CCC(=O)OC/C=C(\C)CCC=C(C)C,inactive,–
Cc1ccc2nc(-c3ccc(N)cc3)sc2c1S(=O)(=O)O,inactive,–
Cc1cccc(C)c1C,inactive,–
CCN(CC)c1ccc(C=O)c(O)c1,inactive,–
COC(=O)c1ccc([N+](=O)[O-])cc1,inactive,–
Cc1cccc2c1ccc1ccccc12,inactive,–
Nc1cccnc1N,inactive,–
C=CC(C)(C)O,inactive,–
Cc1ccc(Cl)c(N)c1Cl,inactive,–
CCOC(=O)C1=NN(c2ccc(Cl)cc2Cl)C(C)(C(=O)OCC)C1 (stereo not given),inactive,–
O=C1OC2(c3ccccc31)c1ccc(O)c(Br)c1Oc1c2ccc(O)c1Br,inactive,–
CC(C)(C)c1cc(CCC(=O)OCCSCCOC(=O)CCc2cc(C(C)(C)C)c(O)c(C(C)(C)C)c2)cc(C(C)(C)C)c1O,inactive,–
CCOC(=O)[C@H](O)[C@@H](O)C(=O)OCC,inactive,–
O=C(O)C[C@H](O)C[C@H](O)/C=C/c1c(C2CC2)nc2ccccc2c1-c1ccc(F)cc1,–,0.738% [at 19 µM] (inactive)
